Hits are enriched below; roughly 2.8% of the tested compounds scored in any of these assays.
KLK7 zymogen act = activators of human kallikrein-7 zymogen. P49862. actives 0.9% (n = 370,000). activation, % at 7 µM. AID 652039. purified proKLK7, EDANS-DABCYL substrate fluorescence; 100% is mature enzyme control, 0% vehicle;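 active means activation above the mean of all tested compounds plus 3 SD, computed per campaign excluding outliers beyond control limits, cut at about 13% in these data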
Target sequence (P49862 whole entry, looked up): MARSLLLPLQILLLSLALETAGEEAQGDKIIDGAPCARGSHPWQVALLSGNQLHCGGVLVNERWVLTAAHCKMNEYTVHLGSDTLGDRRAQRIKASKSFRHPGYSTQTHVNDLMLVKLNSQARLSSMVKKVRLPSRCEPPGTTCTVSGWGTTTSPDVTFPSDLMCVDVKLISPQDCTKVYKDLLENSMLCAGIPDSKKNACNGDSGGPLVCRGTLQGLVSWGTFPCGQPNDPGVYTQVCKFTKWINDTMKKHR
NR1D1 modulator = modulators of human Rev-erb alpha DNA binding | P20393 | Rev-erbα–FITC-DNA binding, fluorescence polarization, 90 min | activity, % at 10 µM | actives 0.79% (n = 370,000) | AID 1259318;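 active means activity above about 14%, limit read from the data; passing the limit was not always enough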;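 further: 0% = DMSO wells with 35 nM protein and 100% = DMSO wells with 750 nM protein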
PP5 primary = PP5 (human) phosphatase inhibition; P53041; purified PP5c, OMFP substrate fluorescence; inhibition, % at 6.7 µM; actives 0.18% (n = 320,000);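 active means inhibition above the campaign's mean inhibition across all tested compounds plus 3 SD, cut at about 9.5% in these data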;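 further: 0% = DMSO only and 100% = 100 µM cantharidin control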
PG9 Ab binder = binds the HIV-1 gp120 antibody PG9; inhibition, % at 6.7 µM; actives 0.43% (n = 360,000); TR-FRET gp120-PG9 antibody binding; AID 624416; in the data active means inhibition above about 8.5%
JMJD2C inh = inhibitors of human GASC-1 (JMJD2C) demethylase. actives 0.069% (n = 330,000). GST-JMJD2C(1-420) H3K9me3 demethylation, DELFIA europium. inhibition, % at 2.35 µM;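 active means more than half of a compound's replicate wells show inhibition beyond 50%, single wells judged on their own value; inconclusive means some, but no more than half, of replicates pass 50% inhibition; inactive means no replicate passes 50% inhibition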;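 further: signal counts dimethyl H3K9 product captured on neutravidin plate; 0% = median of DMSO wells and 100% = 0.3 times that DMSO median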
PP1 counter = blocks human PP1-alpha phosphatase, a PP5 counter-screen. inhibition, % at 6.7 µM. AID 2235. purified PP1alpha, OMFP fluorescence. actives 0.9% (n = 320,000). P62136;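 active means inhibition above the mean inhibition of all tested compounds plus 3 SD, computed separately for each screening campaign, cut at about 15% in these data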
The depositor's hits bear a star; ? = inconclusive; · = no result given.

SMILES	KLK7 zymogen act	NR1D1 modulator	PP5 primary	PG9 Ab binder	JMJD2C inh	PP1 counter
CC(C)c1cc(C(C)C)c(S(=O)(=O)N2c3ccccc3[C@@]3(Br)C[C@H]4C(=O)N[C@@H](Cc5ccccc5)C(=O)N4[C@@H]23)c(C(C)C)c1	·	·	4	·	-8	16*
N[C@@H](Cc1cc(I)c(Oc2cc(I)c(O)c(I)c2)c(I)c1)C(=O)O	·	-3	1	·	30	16*
CC(=O)Nc1ccc(NC(=O)c2ccc(-c3ccc([N+](=O)[O-])cc3)o2)cc1	0	-23	1	2	-12	16*
O=c1[nH]c(C2CCN(S(=O)(=O)/C=C/c3ccccc3)CC2)nc2c1nnn2Cc1ccc(F)cc1	0	-3	3	-3	-11	17*
COc1ccc(S(=O)(=O)Nc2cccc3c2O[C@H](CN(C)Cc2ccc(C(=O)O)cc2)[C@@H](C)CN([C@H](C)CO)C3=O)cc1	0	-2	·	0	58*	·
O=C(C[n+]1cc(-c2ccc(Cl)cc2)n2c1CCC2)Nc1nc(-c2ccccc2)cs1	0	-7	2	1	16	16*
O=C(O)c1cc(-c2ccccc2Cl)n(-c2ccc(F)cc2)n1	0	-1	-1	1	-25	8
CC(Sc1nnc(NCc2ccccc2)s1)C(=O)Nc1ccc2c(c1)C(=O)c1ccccc1C2=O (stereo not drawn)	1	-5	3	-1	0	17*
Cc1ccc(C(=O)N2CCC[C@@H]2C(=O)N2CCC[C@@H]2C(=O)NCc2ccccc2)cc1	0	-4	·	1	·	·
COc1ccc2nc(SCC(=O)N3CC(=O)Nc4ccccc43)c(C#N)cc2c1	0	-3	-2	0	1	1
Cc1ccc(/C=C/C2=Cc3c(sc(NC(=O)CSc4n[nH]c(N)n4)c3C#N)C(C)(C)C2)o1	·	·	-8	·	11	57*
Cc1ccc(SCc2nc3ccccc3n2CC(=O)Nc2c(C)cccc2C)cc1	0	3	1	2	4	16*
CCOC(=O)Cn1cc(/C=C/[N+](=O)[O-])c2ccccc21	0	0	3	-2	-1	-5
COC(=O)c1nc2n(n1)C(c1cccc(Cl)c1)C1=C(CC(C)(C)CC1=O)N2 (stereo not drawn)	19*	-1	-1	0	8	-3
Oc1cccc2ccc(/C=C/c3ccccc3Br)nc12	10	3	3	1	34	16*
Cc1ccc(Cn2c(=N)c(C(=O)NCc3ccco3)cc3c(=O)n4ccccc4nc32)cc1	-5	-26	5	2	-47	16*
CCOC(=O)c1cnc(-n2nc(C)cc2C)nc1Nc1ccc(OC)cc1	0	-3	0	-2	4	9
N=c1oc2cc(O)ccc2cc1C(=O)Nc1ccccn1	·	·	-4	·	7	3
CC(/C=C1\SC(=S)N(CCC(=O)Nc2ccc(O)cc2)C1=O)=C\c1ccccc1	-1	1	2	-1	3	15*
O=C(NCc1ccc(C(=O)N2CCCC2)cc1)c1cccc(Br)c1	1	-3	·	·	·	·
CCc1ccc([C@@H]2CC=C(C(=O)O)[C@H](c3cccc(Cl)c3)N2S(=O)(=O)c2ccc(C)cc2)cc1	-1	-2	3	1	0	16*
COc1nc(OC)nc(N2CCC(C(=O)NCc3cccc(OC)c3OC)CC2)n1	0	-1	·	·	·	·
COc1cc(O)c(C(CC(=O)N2CC(C)OC(C)C2)c2ccc3c(c2)OCO3)c(OC)c1 (stereo not drawn)	·	-3	·	·	·	·
CCN(CC)Cc1cc(Nc2c3ccccc3nc3c4ccccc4n(C)c23)cc(CN(CC)CC)c1O	23*	1	·	-22	·	·
O=C(CSc1ncnc2c1oc1ccccc12)Nc1nc2ccccc2s1	0	5	3	-4	-11	3
CCOC(=O)c1sc(CS(=O)(=O)c2ccc(Cl)cc2)nc1C	0	2	0	-2	5	0
Cc1cccc2cc(C#N)c(SCCN3CCCCC3)nc12	·	·	4	·	102*	-3
CC1Nc2ncnc(N3CCc4ccccc4C3)c2N(Cc2ccc(Cl)cc2)C1=O (stereo not drawn)	·	·	1	·	-15	14
Cc1ccccc1S(=O)(=O)N1CCCc2nc(-c3ccccc3)ccc21	1	1	·	0	·	·
COc1ccc(NC(=O)c2nnn(CC(=O)Nc3ccc4c(c3)OCO4)c2N)cc1OC	9	3	3	0	-1	-1
